From publication PMC5700166 come the findings set out here.

Common to all, as to assay: protein-binding microarray (PBM); PBM: ~300 nM protein, 6 mM HEPES pH 7.8, 80 mM KCl, 0.5 mM EDTA, 0.5 mM EGTA, 6% glycerol, 35 ng/ul poly-dIdC, 1% milk, 1 h, room temperature; Ap Aiptasia and Nv Nematostella (sea anemones) / Co Capsaspora / Aq Amphimedon (sponge) / Dm Drosophila / Hu human; RHD is the Rel homology domain; high values mean tight binding
Holding throughout (conditions): dsDNA, one strand shown

One test has as its target T1, GST-Ap-NF-kB RHD (Exaiptasia pallida (Aiptasia), UniProt A0A913YAJ5 2-422).
T1 sequence: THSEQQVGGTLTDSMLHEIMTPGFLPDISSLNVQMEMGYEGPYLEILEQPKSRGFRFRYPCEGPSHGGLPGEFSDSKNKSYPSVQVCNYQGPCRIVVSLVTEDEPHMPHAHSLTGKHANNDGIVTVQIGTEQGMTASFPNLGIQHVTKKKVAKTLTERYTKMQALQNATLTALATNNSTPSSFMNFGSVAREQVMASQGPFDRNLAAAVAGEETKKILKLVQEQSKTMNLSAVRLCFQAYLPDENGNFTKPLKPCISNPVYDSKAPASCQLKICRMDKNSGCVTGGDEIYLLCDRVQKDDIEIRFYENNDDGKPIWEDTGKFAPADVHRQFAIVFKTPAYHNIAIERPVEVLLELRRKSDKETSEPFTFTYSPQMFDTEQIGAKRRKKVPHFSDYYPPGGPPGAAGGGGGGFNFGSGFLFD

Test [1] has as its target T2, GST-Nv-NF-kB (Cys allele) (Nematostella vectensis, UniProt E5G601 2-411).
T2 sequence: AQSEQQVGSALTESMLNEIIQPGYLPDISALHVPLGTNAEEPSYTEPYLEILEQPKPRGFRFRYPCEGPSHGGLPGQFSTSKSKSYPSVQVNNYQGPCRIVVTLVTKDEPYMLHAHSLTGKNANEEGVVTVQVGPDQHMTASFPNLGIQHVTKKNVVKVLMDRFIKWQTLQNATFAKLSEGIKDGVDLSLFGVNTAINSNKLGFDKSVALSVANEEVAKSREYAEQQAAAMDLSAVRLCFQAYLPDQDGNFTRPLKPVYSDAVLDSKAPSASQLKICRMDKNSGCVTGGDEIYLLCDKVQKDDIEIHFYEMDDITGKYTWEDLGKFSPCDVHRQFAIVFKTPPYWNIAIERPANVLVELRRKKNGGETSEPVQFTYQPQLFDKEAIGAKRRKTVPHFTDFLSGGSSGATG

The next test addresses T3, GST-Co-NF-kB (Capsaspora owczarzaki, UniProt F1ARL5 200-546).
T3 sequence: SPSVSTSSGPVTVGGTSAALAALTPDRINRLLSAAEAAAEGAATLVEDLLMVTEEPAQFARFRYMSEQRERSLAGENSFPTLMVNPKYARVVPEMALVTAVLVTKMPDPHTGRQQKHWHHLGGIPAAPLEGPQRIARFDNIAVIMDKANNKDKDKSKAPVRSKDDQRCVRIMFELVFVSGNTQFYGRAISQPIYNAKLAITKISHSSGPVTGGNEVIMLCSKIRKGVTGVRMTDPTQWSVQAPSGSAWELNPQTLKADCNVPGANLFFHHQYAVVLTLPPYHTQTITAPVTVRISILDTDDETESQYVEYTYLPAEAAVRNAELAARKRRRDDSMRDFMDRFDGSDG

The next test addresses T4, GST-Dm-Relish (Drosophila melanogaster, UniProt Q94527 99-473).
T4 sequence: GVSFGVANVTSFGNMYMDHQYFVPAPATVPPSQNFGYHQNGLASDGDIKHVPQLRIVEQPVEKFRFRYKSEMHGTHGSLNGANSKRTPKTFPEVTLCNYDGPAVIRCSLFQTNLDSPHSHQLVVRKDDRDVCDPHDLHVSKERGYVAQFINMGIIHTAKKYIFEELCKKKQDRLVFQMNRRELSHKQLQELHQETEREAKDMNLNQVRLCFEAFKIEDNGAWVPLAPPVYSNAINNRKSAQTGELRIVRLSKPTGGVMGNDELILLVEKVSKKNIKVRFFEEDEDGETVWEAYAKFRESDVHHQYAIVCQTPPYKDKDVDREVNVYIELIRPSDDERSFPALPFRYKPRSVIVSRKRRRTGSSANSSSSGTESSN

A further test has as its target T5, GST-Aq-NF-kB (Amphimedon queenslandica, UniProt A9Y5G7 2-389).
T5 sequence: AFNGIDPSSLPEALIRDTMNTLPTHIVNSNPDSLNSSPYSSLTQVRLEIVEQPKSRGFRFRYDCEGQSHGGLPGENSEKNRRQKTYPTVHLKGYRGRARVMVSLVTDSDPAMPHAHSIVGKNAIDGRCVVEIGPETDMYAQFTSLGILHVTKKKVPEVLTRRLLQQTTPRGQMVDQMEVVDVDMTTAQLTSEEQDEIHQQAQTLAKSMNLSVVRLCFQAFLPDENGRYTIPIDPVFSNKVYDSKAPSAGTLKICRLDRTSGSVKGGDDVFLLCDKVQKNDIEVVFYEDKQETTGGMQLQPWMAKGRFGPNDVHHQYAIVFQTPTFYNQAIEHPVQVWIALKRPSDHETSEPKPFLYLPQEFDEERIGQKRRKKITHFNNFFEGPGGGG

For a further test, the target named is GST-Hu-p50 (Homo sapiens, UniProt P19838 7-356).
Sequence of GST-Hu-p50 (P19838 7-356): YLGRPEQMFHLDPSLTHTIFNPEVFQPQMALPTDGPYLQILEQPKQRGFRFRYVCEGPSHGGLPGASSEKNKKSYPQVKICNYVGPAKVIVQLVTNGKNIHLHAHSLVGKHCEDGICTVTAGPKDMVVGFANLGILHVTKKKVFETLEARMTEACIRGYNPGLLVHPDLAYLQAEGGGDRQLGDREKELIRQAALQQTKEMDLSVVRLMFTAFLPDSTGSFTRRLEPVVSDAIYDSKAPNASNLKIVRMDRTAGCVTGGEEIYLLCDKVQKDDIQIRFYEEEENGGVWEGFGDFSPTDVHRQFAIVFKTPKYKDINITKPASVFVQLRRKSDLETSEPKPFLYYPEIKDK

Turning to “CCGATTAACATCAGGAACTCCCCTGATGTTAATCGGGTCTTGATTCGCTTGACGCTGCTG”, the binding signal turned out to be 8.99 z-score with GST-Ap-NF-kB RHD; 7.4 z-score in test [1]; 3.87 z-score with GST-Co-NF-kB; 7.91 z-score with GST-Dm-Relish; 8.17 z-score in the test with GST-Aq-NF-kB; 5.57 z-score with GST-Hu-p50.
For the sequence “CCGATTAACATCAGGGGACCCCCTGATGTTAATCGGGTCTTGATTCGCTTGACGCTGCTG”, the binding signal with GST-Ap-NF-kB RHD is 9.65 z-score; in test [1], 6.03 z-score; with GST-Co-NF-kB, 4.17 z-score; with GST-Dm-Relish, 10.7 z-score; with GST-Aq-NF-kB, 8.56 z-score; with GST-Hu-p50, 5.4 z-score.
Consider “CCGATTAACATCAAATTTACCCCTGATGTTAATCGGGTCTTGATTCGCTTGACGCTGCTG”, for which the binding signal worked out at 3.29 z-score with GST-Ap-NF-kB RHD; 3.57 z-score in test [1]; 8.25 z-score with GST-Co-NF-kB; 3.85 z-score with GST-Dm-Relish; 4.53 z-score with GST-Aq-NF-kB; 4.09 z-score with GST-Hu-p50.
Take “CCGATTAACATCAGAAGTCCCCCTGATGTTAATCGGGTCTTGATTCGCTTGACGCTGCTG”: the binding signal was determined as 7.95 z-score with GST-Ap-NF-kB RHD; 7.32 z-score in test [1]; 5.95 z-score in the test with GST-Co-NF-kB; 7.74 z-score with GST-Dm-Relish; 6.54 z-score with GST-Aq-NF-kB; 6.36 z-score with GST-Hu-p50.
“CCGATTAACATCAACACTCCCCCTGATGTTAATCGGGTCTTGATTCGCTTGACGCTGCTG”: the binding signal in the test with GST-Ap-NF-kB RHD amounted to 5.32 z-score; in test [1] it was 4.24 z-score; with GST-Co-NF-kB, 5.26 z-score; with GST-Dm-Relish, 2.43 z-score; with GST-Aq-NF-kB it was 4.25 z-score; in the test with GST-Hu-p50, 5.34 z-score.
On to “CCGATTAACATCAGGGGCTTACCTGATGTTAATCGGGTCTTGATTCGCTTGACGCTGCTG”, for which the binding signal in the test with GST-Ap-NF-kB RHD worked out at 4.59 z-score; in test [1], 6.21 z-score; in the test with GST-Co-NF-kB, 1.88 z-score; with GST-Dm-Relish it was 5.58 z-score; in the test with GST-Aq-NF-kB it was 7.25 z-score; in the test with GST-Hu-p50, 4.8 z-score.
For the sequence “CCGATTAACATCACTAATCCCCCTGATGTTAATCGGGTCTTGATTCGCTTGACGCTGCTG”, the binding signal with GST-Ap-NF-kB RHD turned out to be 6.44 z-score; in test [1], 5.78 z-score; in the test with GST-Co-NF-kB, 5.81 z-score; in the test with GST-Dm-Relish, 5.13 z-score; with GST-Aq-NF-kB it was 4.99 z-score; with GST-Hu-p50, 6.23 z-score.
For the sequence “CCGATTAACATCAGGGCTCCCCATGATGTTAATCGGGTCTTGATTCGCTTGACGCTGCTG”, the binding signal with GST-Ap-NF-kB RHD was 2.59 z-score; in test [1], 1.32 z-score; with GST-Co-NF-kB it was 2.03 z-score; with GST-Dm-Relish, 3.88 z-score; with GST-Aq-NF-kB it was 2.46 z-score; with GST-Hu-p50, 1.51 z-score.
As for “CCGATTAACATCAGGGGGAGTCATGATGTTAATCGGGTCTTGATTCGCTTGACGCTGCTG”, the binding signal with GST-Ap-NF-kB RHD stood at 5.67 z-score; in test [1], 4.38 z-score; with GST-Co-NF-kB it was 4.79 z-score; with GST-Dm-Relish, 3.88 z-score; with GST-Aq-NF-kB, 4.55 z-score; with GST-Hu-p50, 4.72 z-score.
On to “CCGATTAACATCAGGGGGGAGAATGATGTTAATCGGGTCTTGATTCGCTTGACGCTGCTG”, for which the binding signal with GST-Ap-NF-kB RHD was 6 z-score; in test [1], 4.08 z-score; in the test with GST-Co-NF-kB it was 7.95 z-score; with GST-Dm-Relish, 3.85 z-score; with GST-Aq-NF-kB, 4.82 z-score; with GST-Hu-p50, 6.41 z-score.
Consider “CCGATTAACATCAGATCCCCCCCTGATGTTAATCGGGTCTTGATTCGCTTGACGCTGCTG”, for which the binding signal in the test with GST-Ap-NF-kB RHD amounted to 8.16 z-score; in test [1], 5.56 z-score; in the test with GST-Co-NF-kB it was 6.72 z-score; with GST-Dm-Relish, 5.21 z-score; with GST-Aq-NF-kB it was 5.39 z-score; in the test with GST-Hu-p50, 5.36 z-score.
For the sequence “CCGATTAACATCAAGGAGTCCCCTGATGTTAATCGGGTCTTGATTCGCTTGACGCTGCTG”, the binding signal with GST-Ap-NF-kB RHD came to 7.69 z-score; in test [1], 5.61 z-score; with GST-Co-NF-kB it was 3.12 z-score; with GST-Dm-Relish it was 8.59 z-score; with GST-Aq-NF-kB it was 5.54 z-score; with GST-Hu-p50 it was 5.86 z-score.
Take “CCGATTAACATCAAGGGACTTCCTGATGTTAATCGGGTCTTGATTCGCTTGACGCTGCTG”: the binding signal stood at 6.06 z-score with GST-Ap-NF-kB RHD; 7.09 z-score in test [1]; 1.07 z-score with GST-Co-NF-kB; 7.2 z-score with GST-Dm-Relish; 6.58 z-score with GST-Aq-NF-kB; 5.08 z-score with GST-Hu-p50.
